Test results reported in PubChem BioAssay (EPA / NIEHS).
Several values for one entry are separate records, joined by “and”; a condition that tells them apart may be missing. Equal entries are not always repeated. A structure can be active in one record and inactive in another. Activity calls are given as the source filed them. Rule for the calls: active = hit-call score of the fitted dose curve at least 0.9, where 1 is the maximum; inactive = score below 0.9.

Legend:
[1] = read-out: Matrix Metallopeptidase 1 (MMP1), MMP1 (gene 4312); assay: BSK_BF4T_MMP1: BioMAP Diversity Plus: BF4T Assay for Matrix Metallopeptidase 1 (MMP1) Biomarker Activity (AID 2284270); conditions: primary human bronchial epithelial cells with fibroblasts
Outline: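 Co-culture of human bronchial epithelial cells and dermal fibroblasts; MMP-1 levels measured by ELISA 24 hours after chemical dosing, relative to DMSO. Cytotoxicity checked in parallel cultures by SRB total-protein staining.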

[2] = read-out: Matrix Metallopeptidase 3 (MMP3), MMP3 (gene 4314); assay: BSK_BF4T_MMP3: BioMAP Diversity Plus: BF4T Assay for Matrix Metallopeptidase 3 (MMP3) Biomarker Activity (AID 2284271); conditions: primary human bronchial epithelial cells with fibroblasts
Outline: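 Co-culture of human bronchial epithelial cells and dermal fibroblasts dosed 24 h; MMP-3 measured by ELISA, positive-direction fit versus DMSO. Cytotoxicity tracked by SRB total-protein staining (560 nm) in parallel cultures.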

[3] = read-out: Plasminogen Activator Inhibitor-1 (PAI1), SERPINE1 (gene 5054); assay: BSK_BF4T_PAI1: BioMAP Diversity Plus: BF4T Assay for Plasminogen Activator Inhibitor-1 (PAI1) Biomarker Activity (AID 2284273); conditions: primary human bronchial epithelial cells with fibroblasts
Outline: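 Co-culture of human bronchial epithelial cells and dermal fibroblasts exposed to compound for 24 h. PAI-1 measured by ELISA; activity fitted in positive direction versus DMSO. Parallel SRB staining assessed overt cytotoxicity.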

[4] = BSK_BF4T_SRB: Viability Assessment in the BioMAP Diversity Plus: BF4T Assay (AID 2284274); conditions: primary human bronchial epithelial cells with fibroblasts;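 for AC50: total cell protein by sulforhodamine B staining as a cytotoxicity measure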
Outline: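 Co-culture of human bronchial epithelial cells and dermal fibroblasts (BioMAP BF4T) exposed 24 h. Total protein by sulforhodamine B staining (0.1% SRB after 10% TCA fixation, 560 nm) in parallel cultures; fitted vs DMSO.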

[5] = read-out: urokinase Plasminogen Activator (uPA), PLAU (gene 5328); assay: BSK_BF4T_uPA: BioMAP Diversity Plus: BF4T Assay for urokinase Plasminogen Activator (uPA) Biomarker Activity (AID 2284275); conditions: primary human bronchial epithelial cells with fibroblasts
Outline: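 Co-culture of human bronchial epithelial cells and dermal fibroblasts; uPA quantified by ELISA 24 hours after dosing, fitted relative to DMSO. Parallel SRB total-protein staining assessed overt cytotoxicity.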

[6] = read-out: Interferon-inducible T-cell alpha chemoattractant (ITAC), CXCL11 (gene 6373); assay: BSK_BE3C_ITAC: BioMAP Diversity Plus: BE3C Assay for Interferon-inducible T-cell alpha chemoattractant (ITAC) Biomarker Activity (AID 2284279); conditions: primary human bronchial epithelial cells
Outline: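 Steps: dose human bronchial epithelial cells with chemical; incubate 24 h; measure I-TAC by ELISA; fit endpoint in positive direction against DMSO control. Cytotoxicity was checked in parallel cultures by SRB staining at harvest.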

[7] = read-out: Tissue plasminogen activator (tPA), PLAT (gene 5327); assay: BSK_BF4T_tPA: BioMAP Diversity Plus: BF4T Assay for Tissue plasminogen activator (tPA) Biomarker Activity (AID 2284272); conditions: primary human bronchial epithelial cells with fibroblasts
Outline: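 tPA level quantified by ELISA at 24 h post-treatment in bronchial epithelial/dermal fibroblast co-cultures, gain of signal scored against DMSO baseline. Parallel cultures stained with 0.1% SRB (560 nm) to flag overt cytotoxicity.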

[8] = read-out: Interleukin-8 (IL8), CXCL8 (gene 3576); assay: BSK_IMphg_IL8: BioMAP Diversity Plus: IMphg Assay for Interleukin-8 (IL8) Biomarker Activity (AID 2284277); conditions: primary human endothelial cells with macrophages
Outline: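 Co-culture of human venular endothelial cells and macrophages exposed to chemicals for 24 h; IL-8 quantified by ELISA and compared against the DMSO baseline, with SRB total-protein staining in parallel cultures for cytotoxicity.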

[9] = read-out: Matrix Metallopeptidase 9 (MMP9), MMP9 (gene 4318); assay: BSK_BF4T_MMP9: BioMAP Diversity Plus: BF4T Assay for Matrix Metallopeptidase 9 (MMP9) Biomarker Activity (AID 2284276); conditions: primary human bronchial epithelial cells with fibroblasts
Outline: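 Co-culture of human bronchial epithelial cells and dermal fibroblasts dosed for 24 h; MMP-9 quantified by ELISA and fitted upward versus DMSO. Cytotoxicity monitored in parallel cultures by SRB total-protein staining at the biomarker time point.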

[10] = read-out: Intercellular Adhesion Molecule 1 (ICAM1), ICAM1 (gene 3383); assay: BSK_BE3C_ICAM1: BioMAP Diversity Plus: BE3C Assay for Intercellular Adhesion Molecule 1 (ICAM1) Biomarker Activity (AID 2284278); conditions: primary human bronchial epithelial cells
Outline: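 Measured by ELISA: ICAM-1 expressed by primary human bronchial epithelial cells 24 h after compound treatment, with upward-direction fitting versus DMSO vehicle.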

Measured: AC50

OCC(F)(F)C(F)(F)C(F)(F)C(F)(F)C(F)(F)C(F)(F)C(F)(F)C(F)(F)CO
active: [2] 19.3 µM | [3] 15.1 µM and 13.6 µM | [4] 26.2 µM and 30 µM | [6] 39.6 µM and 31.6 µM
inactive: [1] | [2] | [5]

O=C(Cl)C(F)(F)C(F)(F)C(F)(F)C(F)(F)C(F)(F)C(F)(F)C(F)(F)F
active: [1] 19.9 µM | [5] 21.6 µM
inactive: [1] | [2] | [3] | [4] | [5] | [6]

O=C(O)C(F)(F)C(F)(F)C(F)(F)OC(F)(F)F
not listed: [9] | [10]
inactive: all other assays above

O=S(=O)(O)CCC(F)(F)C(F)(F)C(F)(F)C(F)(F)F
not listed: [7] | [10]
inactive: all other assays above

CN(C(=O)C(F)(F)C(F)(F)C(F)(F)F)[Si](C)(C)C
not listed: [7] | [9]
inactive: all other assays above

CNS(=O)(=O)C(F)(F)C(F)(F)C(F)(F)C(F)(F)C(F)(F)C(F)(F)C(F)(F)C(F)(F)F
inactive: [1] | [2] | [7] | [3] | [4] | [5] | [6]
active: [2] 13.3 µM

O=C(O)C(F)(F)C(F)(F)C(F)(F)OC(F)(C(F)(F)F)C(F)(F)F
inactive: [1] | [2] | [3] | [4] | [5] | [6]
active: [2] 39.5 µM

FC(F)(F)C(F)(F)C(F)(F)CC1CO1 (stereo not given)
not listed: [7] | [8] | [10]
inactive: all other assays above

FC(F)(F)C(F)(F)C(F)(F)C(F)(F)C(F)(F)C(F)(F)CC[Si](Cl)(Cl)Cl
active: [2] 0.211 µM
inactive: [1] | [2] | [3] | [4] | [5] | [8] | [6]

C=CC(=O)OCC(F)(F)C(F)(F)C(F)(F)C(F)(F)C(F)(F)C(F)(F)C(F)(F)C(F)F
not listed: [7] | [8] | [10]
inactive: all other assays above

OCCCCC(F)(F)C(F)(F)C(F)(F)C(F)(F)F
not listed: [10]
inactive: all other assays above

NS(=O)(=O)C(F)(F)C(F)(F)C(F)(F)C(F)(F)C(F)(F)C(F)(F)F
active: [2] 49.5 µM | [6] 30 µM
inactive: [1] | [2] | [3] | [4] | [5] | [6]

C=CC(=O)OCC(F)(F)C(F)(F)C(F)(F)COC(=O)C=C
inactive: [1] | [2]
active: [1] 50.2 µM | [3] 20.7 µM and 23.4 µM | [4] 43.4 µM and 47.1 µM | [5] 30 µM and 25.7 µM | [9] 21.5 µM and 21.8 µM | [6] 45 µM and 43 µM

OC(O)C(F)(F)C(F)(F)F
not listed: [7] | [9] | [10]
inactive: all other assays above

CO[Si](C)(CCC(F)(F)C(F)(F)C(F)(F)C(F)(F)C(F)(F)C(F)(F)F)OC
not listed: [7] | [9]
inactive: all other assays above

O=S(=O)(Cl)C(F)(F)C(F)(F)C(F)(F)C(F)(F)C(F)(F)C(F)(F)C(F)(F)C(F)(F)F
inactive: [1] | [2] | [5]
active: [3] 44.9 µM and 44.6 µM | [4] 50.8 µM and 46.8 µM | [5] 30 µM | [6] 53.8 µM and 55.1 µM

O=C(O)CCC(F)(F)C(F)(F)C(F)(F)C(F)(F)C(F)(F)C(F)(F)C(F)(F)F
active: [6] 3.43 µM and 2.52 µM
not listed: [8] | [9] | [10]
inactive: all other assays above

C=CC(=O)OCCC(F)(F)C(F)(F)C(F)(F)C(F)(F)F
not listed: [9] | [10]
inactive: all other assays above

CCN(CCO)S(=O)(=O)C(F)(F)C(F)(F)C(F)(F)C(F)(F)C(F)(F)C(F)(F)C(F)(F)C(F)(F)F
active: [2] 24 µM | [6] 47.1 µM and 42.6 µM
inactive: [1] | [2] | [3] | [4] | [5]

O=C(Cl)C(F)(F)C(F)(F)C(F)(F)C(F)(F)C(F)(F)C(F)(F)F
not listed: [8] | [9] | [10]
inactive: all other assays above

NC(=O)C(F)(F)C(F)(F)C(F)(F)C(F)(F)C(F)(F)C(F)(F)C(F)(F)F
not listed: [8] | [9] | [10]
inactive: all other assays above

O=C(O)CCC(F)(F)C(F)(F)C(F)(F)F
not listed: [7] | [8] | [10]
inactive: all other assays above

OCC(F)(F)C(F)(F)C(F)(F)C(F)(F)C(F)(F)C(F)(F)CO
inactive: [1] | [2] | [3] | [4] | [5] | [6]

C=C(C)C(=O)OCC(F)(F)C(F)(F)C(F)(F)C(F)F
not listed: [7] | [8] | [9]
inactive: all other assays above

NC(O)(C(F)(F)F)C(F)(F)F
inactive: [1] | [2] | [3] | [4] | [5] | [6]

O=C(O)C(F)(F)OC(F)(F)C(F)(F)OC(F)(F)C(F)(F)OC(F)(F)F
not listed: [7] | [8] | [9]
inactive: all other assays above

OCC(O)CC(F)(F)C(F)(F)C(F)(F)C(F)(F)F (stereo not given)
inactive: [1] | [2] | [3] | [4] | [5] | [6]

OCCCC(F)(F)C(F)(F)C(F)(F)C(F)(F)C(F)(F)C(F)(F)C(F)(F)C(F)(F)F
active: [1] 49 µM and 45.1 µM | [2] 40.1 µM and 40.6 µM | [3] 20.7 µM and 30 µM | [4] 31.6 µM and 29.4 µM | [5] 22.5 µM and 19.4 µM | [6] 50.2 µM and 51.8 µM

NC(=O)C(F)(F)C(F)(F)C(F)(F)C(F)F
not listed: [7] | [9] | [10]
inactive: all other assays above

O=C(F)C1(F)C(F)(F)C(F)(F)C(F)(F)C(F)(F)C1(F)F
inactive: [1] | [2] | [3] | [4] | [5] | [6]

OCC(O)CC(F)(F)C(F)(F)C(F)(F)C(F)(F)C(F)(F)C(F)(F)C(F)(F)C(F)(F)F (stereo not given)
not listed: [7] | [8] | [9]
inactive: all other assays above

NC(=O)C(F)(F)C(F)(F)C(F)(F)C(F)(F)C(N)=O
inactive: [1] | [2] | [3] | [4] | [5] | [6]

COC(F)(C(F)F)C(F)(F)F (stereo not given)
inactive: [1] | [2] | [3] | [4] | [5] | [6]

O=S(=O)(OCC(F)(F)F)C(F)(F)C(F)(F)C(F)(F)C(F)(F)F
inactive: [1] | [2] | [3] | [4] | [5] | [6]

CCN=C1C=CC(=C(c2ccc(N(CC)CC)cc2)c2ccc(N(CC)CC)cc2)c2ccccc21
active: [10] 3.19 µM and 2.57 µM | [6] 2.7 µM and 2.3 µM

NC(=O)C(F)(F)C(F)(F)C(F)(F)F
inactive: [1] | [2] | [3] | [4] | [5] | [6]

OCC(F)(F)C(F)(F)C(F)(F)CO
inactive: [1] | [2] | [3] | [4] | [5] | [6]

FC(F)(F)C(F)(F)C(F)(F)C(F)(F)C(F)(F)C(F)(F)C(F)(F)CCI
inactive: [1] | [2] | [3] | [4] | [5] | [6]

O=C(O)C(F)(F)C(F)(F)C(F)(F)C(=O)O
inactive: [1] | [2] | [3] | [4] | [5] | [6]

NCC(F)(F)C(F)(F)C(F)(F)C(F)(F)C(F)(F)C(F)(F)C(F)(F)C(F)(F)F
not listed: [7] | [9] | [10]
inactive: all other assays above

NCC(F)(F)C(F)(F)C(F)(F)C(F)(F)C(F)(F)C(F)(F)F
inactive: [1] | [2] | [3] | [4] | [5] | [6]

O=S(=O)(O)CCC(F)(F)C(F)(F)C(F)(F)C(F)(F)C(F)(F)C(F)(F)C(F)(F)C(F)(F)F
inactive: [1] | [2] | [3] | [4] | [5] | [6]

C[Si](Cl)(Cl)CCC(F)(F)C(F)(F)C(F)(F)C(F)(F)C(F)(F)C(F)(F)F
inactive: [1] | [2] | [3] | [4] | [5] | [6]

O=C(O)C(F)(F)C(F)(F)C(F)(F)C(F)(F)C(F)(F)C(F)(F)C(F)F
inactive: [1] | [2] | [3] | [4] | [5] | [6]

CCOC(=O)CC(=O)C(F)(F)C(F)(F)F
inactive: [1] | [2] | [3] | [4] | [5] | [6]
